One may read the AC50 as the concentration giving half of the maximal activity seen.

From PubChem BioAssay (EPA / NIEHS) come the findings set out here.

Several values for one entry are separate records, joined by “and”; a condition that tells them apart may be missing. Equal entries are not always repeated. Inconclusive results are not listed. The source holds several records for some structures; these can differ, active in one and inactive in another. Activity calls are given as the source filed them. How the source made its calls: active means hit-call score of the fitted dose curve at least 0.9, where 1 is the maximum; inconclusive means response in the unintended direction; inactive means score below 0.9.

This experiment is described as follows: ACEA_ER_80hr: ACEA Biosciences xCELLigence Real-Time Cell Analysis on Estrogen Receptor Agonism for Proliferation (AID 2282667). Particulars: T47D proliferation, impedance (xCELLigence), 80 h. The method, then: ACEA_ER is a cell-based, single-readout assay that uses T47D, a human breast cell line, with measurements taken at 80 hours after chemical dosing in a 96-well plate, although TO2 (mc0.srcf) used a 384-well plate. Differences in plate size can be ignored given data normalization.ACEA_ER_80hr is one of two assay component(s) measured or calculated from the ACEA_ER assay. It is designed to make measurements of real-time cell-growth kinetics, a form of growth reporter, as detected with electrical impedance signals by Real-Time Cell Electrode Sensor (RT-CES) technology.Data from the assay component ACEA_ER_80hr was analyzed into 1 assay endpoint. This assay endpoint, ACEA_ER_80hr_Positive, was analyzed in the positive analysis fitting direction relative to DMSO as the negative control and baseline of activity. Using a type of growth reporter, measures of the cells for gain-of-signal activity can be used to understand the signaling at the pathway-level as they relate to the gene ESR1. Furthermore, this assay endpoint can be referred to as a primary readout, because this assay has produced multiple assay endpoints where this one serves a signaling function. To generalize the intended target to other relatable targets, this assay endpoint is annotated to the nuclear receptor intended target family, where the subfamily is steroidal.
The xCELLigence system Multi-E-Plate stations were used to measure the time-dependent response to chemicals. Each compound was tested in an eight-point, 1:4 serial dilution series starting at a maximum final concentration of 100 uM. A maximum starting concentration of 0.5% DMSO was present in the 100 uM chemical samples and was diluted along with the test article dilution series. The screen was performed in biological duplicate using two separate, 96-well, E-Plates 96 for each dilution series (n = 2). Positive controls (MG132 and E2) and a negative control (assay media) were tested in quadruplicate on each testing plate. […] Reference compounds were tested with 8 concentrations with 1:5 serial dilutions. All screening was carried out by ACEA Biosciences, Inc. (San Diego, CA). T-47D cells purchased from ATCC were maintained in RPMI1640 media supplemented with 10% characterized fetal bovine serum (FBS). […] Cells were then detached and seeded in E-Plates 96 in assay medium. After overnight monitoring of growth once every hour, compounds were added to […] cells and remained in the medium until the end of the experiment. Cellular responses were then recorded once every 5 min for the first 5 h, and once every hour for an additional 100 h.
Take `O=C(NC(=O)c1cc(F)c(F)cc1Cl)Nc1cc(F)ccc1N1CCC(C(=O)O)CC1`: the call was inactive.
On the same count and under the same terms, then `Cc1ccc(O)c(C)c1`, with “inactive”; and `Nc1ccc(-c2ccc(N)cc2)cc1`, with “inactive”.
For `OCC(O)CO`, the molecule was classed as inactive.
Turning to `ClC(Cl)=C(c1ccc(Cl)cc1)c1ccc(Cl)cc1`, the molecule was classed as inactive.
Same read-out and setting: to `COS(=O)(=O)OC` belongs “inactive”.
For the molecule `CCC(=O)O[C@H]1CC[C@H]2[C@@H]3CCC4=CC(=O)CC[C@]4(C)[C@H]3CC[C@]12C`, the concentration at half-maximal activity (AC50) was 176 nM (active) and 243 nM (active) and 917 nM (active).
Still for that read-out and setting: then `Cc1cc(-c2ccc(N)c(C)c2)ccc1N`, with 27 µM (active) and 9.92 µM (active).
In the case of `Cc1ccccc1[N+](=O)[O-]`, the call was inactive.
Turning to `COc1ccc(O)c(C(C)(C)C)c1`, the half-maximal activity concentration (AC50) was 1.95 µM (active).
As to `Clc1ccc(Cl)cc1`, the molecule was called inactive.
On to `CC(C)(c1ccccc1)c1ccc(O)cc1`, for which the AC50 is 483 nM (active) [middle of 4 runs].
Take `CN(C)CCO`: the molecule was called inactive.
Consider `CC(C)(O)C(=O)Nc1ccc([N+](=O)[O-])c(C(F)(F)F)c1`, for which the AC50 is 38.5 µM (active) and 68.7 µM (active).
As for `c1ccc(-c2ccccc2)cc1`, the call was inactive.
On to `Cc1ccccc1O`, for which the result was inactive.
Same read-out and setting: to `O=C(O)C(F)(F)C(F)(F)C(F)(F)C(F)(F)C(F)(F)F` belongs “inactive”.
With `C[C@]12CCC(=O)C=C1CC[C@@H]1[C@@H]2CC[C@@]2(C)[C@H]1CC[C@]2(C)O`, the AC50 was 45.5 nM (active) and 64.3 nM (active) and 5.3 µM (active).
As for `CCCCCCCCCC[N+](C)(C)CCCCCCCCCC`, the outcome was inactive.
Consider `C=CC(=O)NCNC(=O)C=C`, for which the call was inactive.
The same measure, in the same setting: then `CCCCCCOC(=O)c1ccccc1C(=O)OCCCCCC`, with “inactive”.
Turning to `Clc1ccc(C(c2ccccc2Cl)C(Cl)(Cl)Cl)cc1` (stereo not given), the half-maximal activity concentration (AC50) was 393 nM (active) and 193 nM (active); the call was inactive.
As to `CC(c1ccc(O)cc1)(c1ccc(O)cc1)c1ccc(O)cc1`, the concentration at half-maximal activity (AC50) was 1.54 µM (active).
In the case of `Cc1cccc([N+](=O)[O-])c1`, the call was inactive.
For the molecule `Nn1cnnc1`, the AC50 is 60.3 µM (active).
Turning to `CCCN(CCC)N=O`, the result was inactive.
The same measure, in the same setting: then `Sc1ccccc1`, with “inactive”; and `Cc1cc(O)ccc1Cl`, with “inactive”.
As for `CC1=C2C[C@H]3[C@@H](CC=C4C[C@@H](O)CC[C@@]43C)[C@@H]2CC[C@]12O[C@@H]1C[C@H](C)CN[C@H]1[C@H]2C`, the molecule was called inactive.
With `O=C(O)C(F)(F)C(F)(F)C(F)(F)C(F)(F)C(F)(F)C(F)(F)C(F)(F)C(F)(F)C(F)(F)F`, the molecule was called inactive.
In the case of `CCOCCOC(C)=O`, the outcome was inactive.
For the molecule `O=NN(c1ccccc1)c1ccccc1`, the result was inactive.
Consider `CCC(C)c1cc([N+](=O)[O-])cc([N+](=O)[O-])c1O` (stereo not given), for which the molecule was called inactive.
The same measure, in the same setting: then `Oc1ccc(Cl)cc1Cl`, with “inactive”.
On the same count and under the same terms, then `CCCCCCCCCc1ccc(O)cc1`, with “inactive”; and `Oc1c(Cl)c(Cl)c(Cl)c(Cl)c1Cl`, with “inactive”.
For `C[C@]12CCC(=O)C=C1CC[C@@H]1[C@@H]2CC[C@]2(C)C(=O)CC[C@@H]12`, the AC50 is 50 µM (active) and 9.92 µM (active).
Consider `CC#Cc1cc(C)nc(Nc2ccccc2)n1`, for which the molecule was classed as inactive.
For `ClC1=C(Cl)[C@]2(Cl)[C@@H]3[C@H]4C[C@H]([C@@H]5O[C@H]45)[C@@H]3[C@@]1(Cl)C2(Cl)Cl`, the AC50 was 50 µM (active).
